Test results as given in PubChem BioAssay (Tox21).
Values joined by “and” are separate entries in the source; they are usually repeats but may differ in a detail not shown here. Equal values may be shown once. Results filed as inconclusive are left out. Where a call stands in place of a potency, no number is given. A structure can be active in one record and inactive in another. Values without a mark were called inactive. Active and inactive are the calls of the source. Unless noted, the call rests on the fitted dose curve; in most records, active means well fitted curve in the direction sought with a large enough effect in the repeat runs; inconclusive means weak or mixed curves; inactive means no such curve, though single readings can be large; an effect the other way counts as inactive or inconclusive.

How the values were obtained:
[1] = qHTS assay to identify small molecule antagonists of the estrogen related receptor (ERR) signaling pathway from Tox21 library - cell viability counter screen (AID 1224834); further: nearly all actives have a fitted effect of over 30% in size; further: potency means the concentration at half of the fitted maximal effect
Summary of the method: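 ERR reporter cells were plated 6 h before compound addition, then exposed to test compounds in DMSO for 17.5 h at 37 C. Viability was read as CellTiter-Fluor fluorescence after a 30-minute incubation at 37 C.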

[2] = biological target: Luciferin 4-monooxygenase (Photinus pyralis) (UniProt P08659); test: qHTS assay to identify small molecule inhibitors of firefly luciferase (AID 1224835); further: nearly all actives have a fitted effect of over 25% in size; further: potency means the concentration at half of the fitted maximal effect
Sequence of Luciferin 4-monooxygenase (Photinus pyralis) (P08659 whole entry, looked up): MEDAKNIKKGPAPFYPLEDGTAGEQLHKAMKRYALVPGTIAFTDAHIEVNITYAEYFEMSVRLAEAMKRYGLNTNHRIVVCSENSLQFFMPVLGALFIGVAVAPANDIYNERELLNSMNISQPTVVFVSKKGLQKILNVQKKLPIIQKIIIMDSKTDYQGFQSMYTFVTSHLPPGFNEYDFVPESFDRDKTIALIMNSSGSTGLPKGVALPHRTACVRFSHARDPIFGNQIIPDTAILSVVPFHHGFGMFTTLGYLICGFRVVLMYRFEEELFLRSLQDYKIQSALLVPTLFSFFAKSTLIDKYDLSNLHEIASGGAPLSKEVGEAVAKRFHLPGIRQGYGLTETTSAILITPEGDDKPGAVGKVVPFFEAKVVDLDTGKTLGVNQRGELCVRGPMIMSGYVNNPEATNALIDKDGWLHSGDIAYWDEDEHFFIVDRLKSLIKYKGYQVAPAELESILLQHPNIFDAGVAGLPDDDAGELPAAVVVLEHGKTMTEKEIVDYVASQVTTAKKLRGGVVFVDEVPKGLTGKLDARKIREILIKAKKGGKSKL
Summary of the method: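 Biochemical qHTS: compounds run as interplate titrations against purified firefly enzyme, with D-luciferin and ATP each at its KM concentration. Light output recorded by CCD imaging.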

[3] = qHTS assay to identify small molecule agonists of the constitutive androstane receptor (CAR) signaling pathway - cell viability counter screen (AID 1224836); further: nearly all actives have a fitted effect of over 45% in size; further: potency means the concentration at half of the fitted maximal effect; on viability change, negative = cytotoxic: series mostly up to about 92 µM
Summary of the method: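 Multiplexed viability check: HepG2-CYP2B6-hCAR cells, 15-point compound dosing, 0.75 uM PK11195 final, 23 h at 37 C, CellTiter-Fluor fluorescence.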

[4] = qHTS assay to identify small molecule antagonists of the constitutive androstane receptor (CAR) signaling pathway - cell viability counter screen (AID 1224837); further: nearly all actives have a fitted effect of over 45% in size; further: potency means the concentration at half of the fitted maximal effect
Summary of the method: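 HepG2 cells stably expressing hCAR and a CYP2B6-2.2kb reporter were plated and pre-incubated 4 hr at 37 C/5% CO2, then given compounds at 15 concentrations plus 50 nM CITCO (final). After 23 hr, viability was read by CellTiter-Fluor fluorescence.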

[5] = biological target: Nuclear receptor subfamily 1 group I member 3 (Homo sapiens) (UniProt Q14994); test: qHTS assay to identify small molecule antagonists of the constitutive androstane receptor (CAR) signaling pathway (AID 1224838); further: nearly all actives have a fitted effect of over 40% in size; further: potency means the concentration at half of the fitted maximal effect
Sequence of Nuclear receptor subfamily 1 group I member 3 (Homo sapiens) (Q14994 whole entry, looked up): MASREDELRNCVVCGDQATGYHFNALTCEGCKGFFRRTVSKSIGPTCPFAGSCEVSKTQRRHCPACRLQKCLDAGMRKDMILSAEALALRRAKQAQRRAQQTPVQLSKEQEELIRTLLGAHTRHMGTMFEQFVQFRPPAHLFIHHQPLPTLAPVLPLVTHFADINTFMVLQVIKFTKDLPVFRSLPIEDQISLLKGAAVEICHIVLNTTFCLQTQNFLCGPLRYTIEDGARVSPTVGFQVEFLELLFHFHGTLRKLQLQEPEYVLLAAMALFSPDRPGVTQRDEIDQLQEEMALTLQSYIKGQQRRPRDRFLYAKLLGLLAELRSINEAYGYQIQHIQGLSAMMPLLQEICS
Summary of the method: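 HepG2 cells stably co-transfected with hCAR and a CYP2B6-2.2kb luciferase reporter were seeded 4 h before compound addition at 15 concentrations. Cells were stimulated with 50 nM CITCO (final) for 24 h at 37 C; luciferase luminescence was then read.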

[6] = biological target: Nuclear receptor subfamily 1 group I member 3 (Homo sapiens) (UniProt Q14994); test: qHTS assay to identify small molecule agonists of the constitutive androstane receptor (CAR) signaling pathway (AID 1224839); further: nearly all actives have a fitted effect of over 15% in size; further: potency means the concentration at half of the fitted maximal effect
Summary of the method: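 Using human hepatoma HepG2 cells engineered with hCAR and a CYP2B6-2.2kb reporter, 15-concentration compound series were incubated 24 h alongside PK11195 at 0.75 uM final, with luminescence quantified afterwards.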

[7] = qHTS assay to identify small molecule antagonists of the estrogen related receptor signaling pathway with the pleiotropic PPARgamma coactivator (PGC) from Tox21 10K library - cell viability counter screen (AID 1224840; active means well fitted cell-killing curve with a large enough effect in the repeat runs, not every such curve was filed as active; further: nearly all actives have a fitted effect of over 40% in size; further: potency means the concentration at half of the fitted maximal effect)
Summary of the method: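 PGC/ERR cells were seeded at 2,000 cells/well and left 6 hours at 37 C/5% CO2 before pin-tool addition of compounds in DMSO. After 17.5 hours at 37 C, CellTiter-Fluor was added and fluorescence read 30 minutes later.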

[8] = qHTS assay to identify small molecule antagonists of the estrogen related receptor signaling pathway with the pleiotropic PPARgamma coactivator (PGC) from Tox21 10K library (AID 1224841; call rule not given here; further: actives are mostly falling curves and most rising ones were filed inactive; nearly all actives have a fitted effect of over 50% in size; further: potency means the concentration at half of the fitted maximal effect)
Summary of the method: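 PGC/ERR reporter cells were seeded at 2,000 cells/well and held 6 hours at 37 C/5% CO2 before pin-tool addition of compounds in DMSO. After 18 hours at 37 C, One-Glo was added and luminescence read after 30 minutes at room temperature.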

[9] = biological target: Thyrotropin receptor (Homo sapiens) (UniProt P16473); test: qHTS assay to identify small molecule agonists of the thyroid stimulating hormone receptor (TSHR) signaling pathway (AID 1224843; calls by dose curve; further: nearly all actives have a fitted effect of over 45% in size; further: potency means the concentration at half of the fitted maximal effect)
Sequence of Thyrotropin receptor (Homo sapiens) (P16473 whole entry, looked up): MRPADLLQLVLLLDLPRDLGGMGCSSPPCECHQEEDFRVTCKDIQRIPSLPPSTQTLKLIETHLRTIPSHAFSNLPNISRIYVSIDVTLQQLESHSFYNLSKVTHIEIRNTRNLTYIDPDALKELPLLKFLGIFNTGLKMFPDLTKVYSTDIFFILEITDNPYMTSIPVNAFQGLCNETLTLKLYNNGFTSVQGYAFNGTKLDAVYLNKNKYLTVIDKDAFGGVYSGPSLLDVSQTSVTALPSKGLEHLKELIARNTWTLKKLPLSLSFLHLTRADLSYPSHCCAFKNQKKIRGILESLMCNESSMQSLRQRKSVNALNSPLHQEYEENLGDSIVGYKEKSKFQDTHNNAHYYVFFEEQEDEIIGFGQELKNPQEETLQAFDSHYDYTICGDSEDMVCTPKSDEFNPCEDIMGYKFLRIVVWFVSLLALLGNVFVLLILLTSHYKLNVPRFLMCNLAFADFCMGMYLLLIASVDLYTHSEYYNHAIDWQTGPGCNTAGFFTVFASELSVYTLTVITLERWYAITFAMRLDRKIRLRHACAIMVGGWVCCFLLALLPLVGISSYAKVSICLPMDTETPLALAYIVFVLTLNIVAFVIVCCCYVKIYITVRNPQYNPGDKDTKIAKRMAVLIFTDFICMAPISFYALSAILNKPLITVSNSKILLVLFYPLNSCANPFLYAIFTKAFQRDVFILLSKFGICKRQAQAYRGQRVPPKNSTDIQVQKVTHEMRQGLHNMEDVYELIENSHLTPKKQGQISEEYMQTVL
Summary of the method: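 Steps: seed 800 TSHR-HEK293 cells per well; add test compound and hold 30 min at ambient temperature; dispense cAMP-d2 then anti-cAMP cryptate; incubate 1 h at ambient; measure fluorescence intensity.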

[10] = qHTS assay to identify small molecule agonists of the estrogen related receptor signaling pathway with the pleiotropic PPARgamma coactivator (PGC) from Tox21 10K library (AID 1224842); further: nearly all actives have a fitted effect of over 15% in size
Summary of the method: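 PGC/ERR reporter cell line, 2,000 cells per well, incubated 6 h at 37 C before 23 nL compound in DMSO was added. After 18 h at 37 C, One-Glo luminescence read following 30 min at room temperature.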

SMILES	Potency [1]	Potency [2]	Potency [3]	Potency [4]	Potency [5]	Potency [6]	Potency [7]	Potency [8]	Potency [9]	viability change, negative = cytotoxic [1]	Potency [10]	viability change, negative = cytotoxic [7]
ClC/C=C/CCl	inactive	inactive	inactive	inactive	inactive	inactive	inactive	inactive	inactive	–	–	–
CC(=O)Oc1c(C)c(C)c2c(c1C)CC[C@@](C)(CCC[C@H](C)CCC[C@H](C)CCCC(C)C)O2	inactive	inactive	inactive	inactive	inactive	inactive	inactive	inactive	inactive	–	–	–
COC(=O)c1ccc(C)cc1	inactive	inactive	inactive	inactive	inactive	inactive	inactive	–	inactive	–	–	–
CNC[C@H](O)c1ccc(O)c(O)c1	–	inactive	inactive	inactive	inactive	inactive	inactive	inactive	770 nM (active) and 2.31 µM (active)	2.34% [at 19 µM]	–	–
C=CCOC(=O)C(=C)C	inactive	inactive	inactive	inactive	inactive	inactive	inactive	inactive	inactive	–	–	–
CCO[Si](CCCNC(N)=O)(OCC)OCC	inactive	inactive	inactive	inactive	inactive	inactive	inactive	inactive	inactive	–	inactive	–
Oc1c(Cl)ccc(Cl)c1Cl	inactive	inactive	inactive	inactive	inactive	inactive	inactive	inactive	–	–	–	–
CCCOCCO	inactive	inactive	inactive	inactive	inactive	inactive	inactive	–	inactive	–	–	–
CC1(C)NC(=O)N(c2ccc([N+](=O)[O-])c(C(F)(F)F)c2)C1=O	inactive	inactive	inactive	inactive	inactive	inactive	inactive	inactive	inactive	–	–	–
CCOC(=O)C(C)Oc1ccc(Oc2cnc3cc(Cl)ccc3n2)cc1 (stereo not drawn)	inactive	inactive	inactive	inactive	inactive	inactive	inactive	–	–	–	–	–
CC1(C)C(C=C(Cl)Cl)C1C(=O)OCc1cccc(Oc2ccccc2)c1 (stereo not drawn)	inactive	inactive	inactive	inactive	inactive	6.81 µM (active) and 6.11 µM (active)	inactive	–	–	–	–	–
O=[Se](O)O	–	inactive	43.3 µM (active)	48.6 µM (active)	61.2 µM (active) and 3.3 µM (active)	inactive	30.7 µM (active)	–	inactive	-9.9% [at 19 µM]	–	-29.3% [at 19 µM]
c1ccc2c(c1)ccc1ncccc12	inactive	62.8 µM (active) and 35.6 µM (active)	inactive	inactive	inactive	54.1 µM (active) and 48.6 µM (active)	inactive	inactive	inactive	–	–	–
C=CN1CCCC1=O	inactive	inactive	inactive	inactive	inactive	inactive	inactive	–	–	–	–	–
COC(=O)C(C)Oc1ccc(Oc2ncc(C(F)(F)F)cc2Cl)cc1 (stereo not drawn)	inactive	inactive	inactive	inactive	inactive	inactive	inactive	78 µM (active)	inactive	–	inactive	–
C[C@]12CC[C@@H]3c4ccc(O)cc4CC[C@H]3[C@@H]1CC[C@@H]2O	30.6 µM (active) and 43.3 µM (active)	39.8 µM (active) and 79.6 µM (active)	inactive	inactive	inactive	9.67 µM (active) and 10.9 µM (active)	inactive	–	–	–	inactive	–
CCCCCCCCCCCCCO	inactive	82.5 µM (active)	inactive	inactive	inactive	inactive	inactive	inactive	–	–	–	–
O=C(O)c1ccc(O)cc1	inactive	inactive	inactive	inactive	inactive	inactive	inactive	inactive	inactive	–	–	–
COCCOCCOCCO	inactive	inactive	inactive	inactive	inactive	inactive	inactive	inactive	inactive	–	inactive	–
c1ccc2cc3ccccc3cc2c1	inactive	inactive	inactive	inactive	inactive	19.9 µM (active) and 21.7 µM (active)	inactive	inactive	inactive	–	–	–
CCCCCC=O	inactive	inactive	inactive	inactive	inactive	inactive	inactive	inactive	inactive	–	–	–
Brc1nc2ccccc2s1	inactive	39.8 µM (active)	inactive	inactive	inactive	inactive	inactive	–	inactive	–	–	–
OC[C@@H](O)[C@@H](O[C@@H]1O[C@H](CO)[C@H](O)[C@H](O)[C@H]1O)[C@H](O)[C@@H](O)CO	inactive	inactive	inactive	inactive	inactive	inactive	inactive	inactive	inactive	–	–	–
